The full ranking holds about 68,000 sequences; the median of “fluorescence intensity (a.u.)” is about 9,100, and the highest 2% start at about 16,000. The sample as a whole holds a higher share of the highest values than the screen did.
The sequences below were run against OsWRKY34 (Oryza sativa, UniProt Q0JBA9 1-250) (assay: protein-binding microarray (RPBM); PBS, 2% BSA, 51.3 ng/ul salmon testes DNA, 50 uM zinc acetate, 200 nM TF, 25 C, 1 h; high values mean tight binding). Details: protein: recombinant; tags: N-terminal polyhistidine and DsRed monomer fusion (pET32a); label: CyDye5-dUTP incorporated in the synthesized complementary strand; 3' TTTTT single-stranded linker to array surface; dsDNA, one strand shown.
Method in brief: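 Per-feature fluorescence intensity (arbitrary units), read on an Axon 4000B scanner, is the binding signal. Transcription factors carrying an N-terminal polyhistidine tag and DsRed fusion were expressed in E. coli BL21-CodonPlus and purified on Ni–NTA. A custom Agilent array, made double-stranded by primer extension with Cy5-dUTP and blocked with 2% BSA, was incubated with 200 nM protein in PBS, 2% BSA, salmon testes DNA and 50 µM zinc acetate at 25 °C for 1 h and then washed.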

Chain of OsWRKY34 (Q0JBA9 entry or part of it): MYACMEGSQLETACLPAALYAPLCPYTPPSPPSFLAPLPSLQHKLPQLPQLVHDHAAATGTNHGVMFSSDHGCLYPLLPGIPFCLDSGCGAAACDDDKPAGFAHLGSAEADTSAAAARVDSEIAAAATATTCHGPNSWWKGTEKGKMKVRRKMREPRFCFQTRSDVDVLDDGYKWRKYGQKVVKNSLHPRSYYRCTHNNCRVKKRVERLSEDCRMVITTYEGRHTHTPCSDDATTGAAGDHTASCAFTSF

Sequence	binding signal
CGCCGGTACGTTTTCCCCGCCGCCGCCTTTCCGGCCGGCCCGGAGTCACCTAGTGCAG	8950 fluorescence intensity (a.u.)
CCGCCGTTGACTTTTTGTCTAACGTTTGACCATTCGTCTTCGGAGTCACCTAGTGCAG	36200 fluorescence intensity (a.u.)
GCTGTAGAAATTTCTCCTTCTTTGTTAAATGTATGTCTTTCGGAGTCACCTAGTGCAG	9540 fluorescence intensity (a.u.)
AGTATAACTTTTTTTTTGTCACTCTGTTATCTCACATCTGCGGAGTCACCTAGTGCAG	8760 fluorescence intensity (a.u.)
TTTTTATTCCACCGCTTTGTCGTTCTCGCAATCTCGCTGTCGGAGTCACCTAGTGCAG	17700 fluorescence intensity (a.u.)
GTCTCTCTCACCGTCTCCGTGCTCCTCCGCCGCCCAAGGGCGGAGTCACCTAGTGCAG	12900 fluorescence intensity (a.u.)
TTTACATATCTATCTTTTTTTTTTGTTTTTTCTCGCTTTTCGGAGTCACCTAGTGCAG	8460 fluorescence intensity (a.u.)
GTTCTATTGTACTGGTCAGTTCAGTGGACTCGGTTCTGTTCGGAGTCACCTAGTGCAG	9260 fluorescence intensity (a.u.)
TTTGTGTTGTCTAGACATTTTTTTCTATTTTTCACCTATTCGGAGTCACCTAGTGCAG	9190 fluorescence intensity (a.u.)
GTGCTGGAGGGAGGGAACGGGGAACGTGGCAACTGACACGCGGAGTCACCTAGTGCAG	9030 fluorescence intensity (a.u.)
TATCCGGTTTTCTGGTTGAGGGGTATGAATTAGATTCGACCGGAGTCACCTAGTGCAG	10200 fluorescence intensity (a.u.)
GGACCGTTCACTAACCCCGTAACCGTGTCGCGCGCGCAACCGGAGTCACCTAGTGCAG	9590 fluorescence intensity (a.u.)
CCTGCCATGTCATGTTTGTACCTAGATACCAGGTATGACGCGGAGTCACCTAGTGCAG	8960 fluorescence intensity (a.u.)
CCGCTGTCGTCGTCTCGTCTCTGTGTGTGTGTCTCCATCACGGAGTCACCTAGTGCAG	8280 fluorescence intensity (a.u.)
CACCATTGACTTTTTAGCACATGTTTGACCGTTCGTCTTACGGAGTCACCTAGTGCAG	14800 fluorescence intensity (a.u.)
CGGCGGGTTAGGGTTTGGGGTTGGGGTAAGGATAGGAGGGCGGAGTCACCTAGTGCAG	14200 fluorescence intensity (a.u.)
ACCGTGTTGCTGCCTGGTGCTCGCTTTGTTCGTAGGCCTTCGGAGTCACCTAGTGCAG	8520 fluorescence intensity (a.u.)
TTTTTAGTACATGTTTGACCGTTCGTCTTATTCAAAAAATCGGAGTCACCTAGTGCAG	10700 fluorescence intensity (a.u.)
CAAGGTTTGTTTTCTTATCAGTTACTACTGCTTTTGTGGTCGGAGTCACCTAGTGCAG	11100 fluorescence intensity (a.u.)
CTCGTCACTCGTCTCGTCTCGCACAGTCGCAGCTGCTGCGCGGAGTCACCTAGTGCAG	8390 fluorescence intensity (a.u.)
TTGGTAGAGTTGTCCGTTTGGATTTTGGCCTCCCTTTTTTCGGAGTCACCTAGTGCAG	8380 fluorescence intensity (a.u.)

Sequence	binding signal
GCAACTGATAGACTAACTTGTCCGGTCCTGTTTTGGAATCCGGAGTCACCTAGTGCAG	10200 fluorescence intensity (a.u.)
CCAACTCCGAACGCCTCTTCTTCTCCTCACCGCCGCCGAACGGAGTCACCTAGTGCAG	9650 fluorescence intensity (a.u.)
TAATACTTTATGCGTGACTTATCTTTTTAAATTTTTTTCACGGAGTCACCTAGTGCAG	8970 fluorescence intensity (a.u.)
GATCACATGGGCCACACTTTTTTTTAATTATTTTTTGTGTCGGAGTCACCTAGTGCAG	8040 fluorescence intensity (a.u.)
GTCCCTAAATATTTGACGCCGTTGACTTTTTTAAACATGTCGGAGTCACCTAGTGCAG	28500 fluorescence intensity (a.u.)
ATGCGGCGGTGGCGGGAGGGAGGGACAGGGTTGGTGAAGTCGGAGTCACCTAGTGCAG	17400 fluorescence intensity (a.u.)
AACCTCCACACACCCGCTCATACTACAAGCTAGGTAATCACGGAGTCACCTAGTGCAG	8040 fluorescence intensity (a.u.)
CTCTCAGCCGGTCTATCAATTCCCCTTTCTGATACAATAACGGAGTCACCTAGTGCAG	9570 fluorescence intensity (a.u.)
CGCTGCTTTTGCTGCTGCTGTTGATGATGCATCCCATTCCCGGAGTCACCTAGTGCAG	9140 fluorescence intensity (a.u.)
GTTTACTCCAAGATTCACATTTGACTTTCTTATGCCATAGCGGAGTCACCTAGTGCAG	9170 fluorescence intensity (a.u.)
ATATATATATATATATATATATATATATAGAGCGCGCACTCGGAGTCACCTAGTGCAG	21200 fluorescence intensity (a.u.)
TTGGTGGTTGGTGGGGAGCGTGGAGATGGCGGGGCTGTCCCGGAGTCACCTAGTGCAG	22200 fluorescence intensity (a.u.)
TCATTCTTTTTCTCAATGTACTTGGATTTTTTTCATGTTTCGGAGTCACCTAGTGCAG	12200 fluorescence intensity (a.u.)
CTGCACATGATTTCAATCTACTATGGACATTCTCACTCTCCGGAGTCACCTAGTGCAG	12100 fluorescence intensity (a.u.)
AACCCACCTCTTTCGTTTTCCGCGCGTACGCTTTTCAAACCGGAGTCACCTAGTGCAG	8710 fluorescence intensity (a.u.)
GCGATGGGAGGTGGGCGACGCGAGGGAGAGGGGAGAGGGGCGGAGTCACCTAGTGCAG	18500 fluorescence intensity (a.u.)
CTCCATCTCGCATCTTCTCTTTCTCTTTCTCTTTCTCTTTCGGAGTCACCTAGTGCAG	13300 fluorescence intensity (a.u.)
TTTTGTGTATGTTTCGGTGGGAATTTGAGGGTTGTGTTTTCGGAGTCACCTAGTGCAG	14200 fluorescence intensity (a.u.)
TGGCGTGGTCTCGTCTCTTCGTCTTCGGGTGTGCTCACCGCGGAGTCACCTAGTGCAG	9650 fluorescence intensity (a.u.)
TCCCTTTTGAGTACCACTGCTGATATCTGGATGCCCGTCACGGAGTCACCTAGTGCAG	8080 fluorescence intensity (a.u.)
GGGGCGTCCCGGGAGGGGAGGGAGATGGGGAGGGAGCGGACGGAGTCACCTAGTGCAG	16800 fluorescence intensity (a.u.)

Source: PMC7819943, “Rice protein-binding microarrays: a tool to detect cis-acting elements near promoter regions in rice”
